In general, inhibition refers to the change of the read-out against control, counted positive when it falls.

SMILES strings stand for the structures. Unmarked numbers belong to inactive results. The rule behind the calls is not given here.

This assay deals with Pantothenate synthetase (Mycobacterium tuberculosis (strain ATCC 25618 / H37Rv)) (UniProt P9WIL5). Kind of assay: Coupled enzyme confirmation of inhibitors against recombinant Mtb PanC (AID 375).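 Note: 0% = full reaction with vehicle and 100% = no enzyme background.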 The conditions noted are these: coupled enzyme assay; at 10 µM, hits give high values.
Pantothenate synthetase (Mycobacterium tuberculosis (strain ATCC 25618 / H37Rv)), sequence (P9WIL5 whole entry, looked up): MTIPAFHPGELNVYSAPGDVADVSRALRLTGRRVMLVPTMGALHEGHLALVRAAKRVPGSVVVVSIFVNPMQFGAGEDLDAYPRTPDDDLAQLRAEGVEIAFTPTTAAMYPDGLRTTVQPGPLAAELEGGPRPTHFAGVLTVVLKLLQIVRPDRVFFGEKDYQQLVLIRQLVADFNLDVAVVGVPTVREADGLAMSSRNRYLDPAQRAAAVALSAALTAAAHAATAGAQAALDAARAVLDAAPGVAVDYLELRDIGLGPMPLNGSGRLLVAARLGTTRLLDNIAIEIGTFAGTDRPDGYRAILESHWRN
On to `CCOC(=O)c1ccc(-n2c(C)nc3c(cnn3-c3ccccc3C)c2=O)cc1`, for which the inhibition is 0%.

For the molecule `Cc1occc1C(=O)Nc1ccccc1NC(=O)c1ccoc1C`, the inhibition was 3%.

For the molecule `Cc1sc2ncnc(OCC(=O)N3CCN(S(=O)(=O)c4ccccc4)CC3)c2c1C`, the inhibition is 0%.

Regarding `Cc1cc(O)c(NC(=O)c2ccc(Br)o2)cc1C`, the inhibition was 11%.

With `O=C(Cn1cnc2c(nnn2Cc2ccccc2)c1=O)c1ccc(Cl)cc1`, the inhibition is 5%.

Turning to `O=C(c1ccccc1)N1CCN(Cc2ccccc2Br)CC1`, the inhibition is 3%.

Consider `CCOC(=O)N1CCN(C(=O)C2c3cc(OC)c(OC)cc3C(=O)N3CCc4ccccc4C23)CC1` (stereo not given), for which the inhibition is 4%.

Regarding `COc1ccccc1-n1cnc2cc(NS(=O)(=O)c3ccccc3)ccc21`, the inhibition was 0%.

As for `CC(=O)c1ccc(NC(=O)CCc2c(C)nc3ncnn3c2C)cc1`, the inhibition is 4%.

Turning to `COc1ccccc1CNC(=O)C1CCCN(S(=O)(=O)c2cnc[nH]2)C1` (stereo not given), the inhibition is 0%.

Regarding `COc1ccc(C2C3=C(CCCC3=O)Nc3nc(SCc4ccccc4)nn32)cc1OC` (stereo not given), the inhibition is 0%.

On to `NC(=O)c1sc2nc(N3CCCCC3)c3c(c2c1N)CCCC3`, for which the inhibition was 0%.

Turning to `CC(=O)Nc1c(-c2ccc(F)cc2)nc2ccccn12`, the inhibition is 0%.

Consider `COc1ccc(-c2nnc(-c3cccs3)o2)cc1OC`, for which the inhibition was 0%.

In the case of `Cc1c(C(=O)NC2CCCc3ccccc32)oc2ccc(S(=O)(=O)N3CCOCC3)cc12` (stereo not given), the inhibition was 6%.

Take `O=S(=O)(c1ccc(OCC(O)CN2CCC(Cc3ccccc3)CC2)cc1)N1CCOCC1` (stereo not given): the inhibition is 1%.

On to `CC(C)OC(=O)C1C2C=CC3(CN(Cc4cccs4)C(=O)C13)O2` (stereo not given), for which the inhibition was 0%.

`CCc1ccccc1NC(=O)CSC1=C(C#N)C(c2ccc(O)c(OC)c2)C2=C(CCCC2=O)N1` (stereo not given): the inhibition is 6%.

Turning to `Cc1ccc(-n2c(SCC3CCCCO3)nnc2-c2ccco2)cc1` (stereo not given), the inhibition is 6%.

In the case of `CC(C)(C)OC(=O)N1CCCC1C(=O)N1CCc2ccccc21` (stereo not given), the inhibition is 0%.

For the molecule `CCN(CC)S(=O)(=O)c1ccc(Cl)c(C(=O)OC)c1`, the inhibition is 8%.

In the case of `COCC(=O)NC(c1ccccc1)c1ccccc1`, the inhibition is 7%.

For the molecule `CN(C)CCC=C1c2ccccc2CCc2ccccc21`, the inhibition was 0%.

For `c1ccc(CN2CCN(c3ncnc4c3[nH]c3ccccc34)CC2)cc1`, the inhibition was 5%.

With `N=c1c(C(=O)NCc2ccccc2)cc2c(=O)n3ccccc3nc2n1Cc1ccco1`, the inhibition was 0%.

Regarding `CC(=O)Nc1ccc(NS(=O)(=O)C(F)(F)F)cc1`, the inhibition was 0%.

For `CCOc1c(C)cc2[nH]c(CCC(=O)O)nc2c1C`, the inhibition is 0%.

Consider `CCOCCn1cnc2sc(C(=O)Nc3nc(C)c(C(=O)OCC)s3)c(C)c2c1=O`, for which the inhibition was 13%.

In the case of `Cn1nnc2c(sc3nc(N4CCOCC4)c4c(c32)CCCC4)c1=O`, the inhibition was 8%.

Turning to `Cc1ccc(-n2c(N)c(C(N)=O)sc2=S)cc1`, the inhibition is 6%.

On to `Fc1ccc(NCc2nnc(SCc3nnc(-c4ccccc4)o3)n2CC2CCCO2)cc1` (stereo not given), for which the inhibition is 0%.

`O=S(=O)(NCC1CCCO1)c1ccc2c(c1)OCCO2` (stereo not given): the inhibition was 0%.

Take `O=C(Nc1ccncc1)c1cccc(F)c1`: the inhibition was 6%.

In the case of `O=C(/C=N/O)Nc1cccnc1`, the inhibition was 0%.

In the case of `C=CCN1C(=O)/C(=C2\SC(N3CCOCC3)=NC2=O)c2cc(Br)ccc21`, the inhibition was 0%.

Take `COc1cccc(C2C(C(N)=O)=C(C)Nc3nc(-c4ccccc4Cl)nn32)c1` (stereo not given): the inhibition is 0%.

As to `Cn1c(=O)c2[nH]c(NCC3CCCO3)nc2n(-c2ccccc2)c1=O` (stereo not given), the inhibition is 0%.

Consider `N#C/C(=C(/O)CN1CCOCC1)c1nc2ccccc2s1`, for which the inhibition is 0%.

For the molecule `N#CCCN(C(=O)Nc1ccc(Cl)cc1)c1ccccc1`, the inhibition is 1%.

Take `CCC(C)Nc1nc2c(c(=O)n(C)c(=O)n2C)n1Cc1ccc(F)cc1` (stereo not given): the inhibition is 3%.

For the origin of these results see PubChem BioAssay.
